Bioassay records as filed in PubChem.
HT1080-NT tox = kills 2HG-producing HT-1080-NT fibrosarcoma cells; HT-1080-NT fibrosarcoma viability, CellTiter-Glo ATP luminescence, 48 h; Potency, µM (titrated, usually from 46.1 µM), actives largely listed as cytotoxic; AID 686970; hit rate 1.6% among 360,000;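 note: NT is the 2HG producing partner of a matched IDH1 knockdown line; nearly all actives have a fitted effect of over 55% in size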
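HT-1080-NT; 750 cells/well; 5% FBS RPMI; 48 h compound, 37 degrees C; CellTiter-Glo luminescence; curve fitting and curve-class assignment.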
KB-V1 cytotox = KB-V1 MDR subline cytotoxicity; KB-V1 MDR cells viability, CellTiter-Glo, 72 h; hit rate 3.4% among 400,000; Potency, µM (highest dose often 46.1 µM), hits mostly cytotoxic; note: nearly all actives have a fitted effect of over 60% in size
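Readout: CellTiter-Glo luminescence, 10 min after addition. Cells: KB-V1 MDR subline, 72 h at 37 degrees C with compound. Analysis: corrected, normalized data fitted to concentration-effect curves.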
MCF10A rereplic = inducers of DNA re-replication in MCF 10A breast cells; AID 624296; MCF 10A DNA re-replication, Hoechst nuclear intensity, 48 h; hit rate 2.9% among 350,000; Potency, µM (titrated, usually from 46.1 µM), actives largely listed as activators; note: nearly all actives have a fitted effect of over 50% in size
HT1080 IDH1KD tx = kills HT-1080 cells with IDH1 knockdown | hit rate 2% among 360,000 | Potency, µM (top dose mostly 46.1 µM), most hits filed as cytotoxic | HT-1080 IDH1 knockdown viability, ATP luminescence, 48 h
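HT-1080-IDH1KD cells (IDH1 knocked down), 750/well in RPMI with 5% FBS, treated with compound 48 h at 37 degrees C. Viability by CellTiter-Glo luminescence, normalised to DMSO and no-cell wells; concentration-response curves classed.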
KB-3-1 cytotox = KB-3-1 parental cell cytotoxicity. KB-3-1 viability, CellTiter-Glo ATP luminescence, 72 h. Potency, µM (top dose mostly 46.1 µM), usual class: cytotoxic. hit rate 1.4% among 400,000. AID 1347075; note: nearly all actives have a fitted effect of over 60% in size
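Parental KB-3-1 viability, qHTS format: 72 h compound exposure, 37 °C; CellTiter-Glo; media-only wells and DMSO plates as controls; concentration-effect fits on corrected data.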
SW480 rerep = DNA re-replication induction in SW480 cells | SW480 DNA re-replication, Hoechst DNA content imaging, 48 h | Potency, µM (doses to about 46.1 µM), usual class: activators | hit rate 1.8% among 340,000 | AID 624297; note: nearly all actives have a fitted effect of over 55% in size
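Image-based DNA-content assay: after two days of treatment, nuclei were labelled with the DNA dye Hoechst and imaged, and hits were compounds raising the count of nuclei showing high fluorescence intensity.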
Each line names hits and unclear results; the compound was inactive in the other large screens. An excerpt weighted towards active compounds, which were near 7.9% of everything screened. Calls come from the whole dose curve; as a rule, active = well fitted curve in the direction sought with a large enough effect; inconclusive = small, poorly fitted or top-dose-only effect, or another doubt; inactive = no such curve, though single readings can be large; an effect the other way counts as inactive or inconclusive.

COc1ccc(Cc2nnc(NC(=O)c3ccccc3C)s2)cc1	KB-3-1 cytotox inconclusive
Cc1cc(C)c(NS(=O)(=O)c2ccc(-c3cnc(C4CC4)o3)cc2)c(C)c1	KB-V1 cytotox 2.06µM, KB-3-1 cytotox 0.461µM (no result: HT1080-NT tox, MCF10A rereplic, HT1080 IDH1KD tx, SW480 rerep)
CC1(C)Cc2c(c(N3CCCC3)nc3sc(C(=O)Nc4ccccc4)c(N)c23)CO1	MCF10A rereplic 2.9µM, SW480 rerep inconclusive
CC1(C)Cc2c(cnn2-c2cccc(F)c2)C(NC(=O)c2ccc(=O)[nH]n2)C1 (stereo unspecified)	MCF10A rereplic inconclusive
COc1ccc(S(=O)(=O)N2CCCCCC2)cc1C(=O)NCc1ccco1	none
CCOc1ccc(C(=O)NCC(=O)Nc2ccc3c(c2)OCO3)cc1OCC	none
CCOC(=O)[C@]12CCC=C1N(Cc1ccc3c(c1)OCO3)C(=O)[C@H](CC(=O)NCC13CC4CC(CC(C4)C1)C3)C2	HT1080-NT tox inconclusive, KB-V1 cytotox 23µM, HT1080 IDH1KD tx inconclusive, KB-3-1 cytotox inconclusive (no result: MCF10A rereplic, SW480 rerep)
CN1OC[C@@H]2CN(C(=O)CCc3ccccc3)[C@H](c3cccc(Oc4ccccc4)c3)C[C@@H]21	none
COc1ccc(-c2ccc3c(c2)c(Sc2ccccc2)c(-c2ccccc2)n3C)cn1	KB-3-1 cytotox inconclusive (no result: MCF10A rereplic, SW480 rerep)
COc1cccc(CC(NC(C)=O)C(=O)NC2CCN(C(=O)c3ccc(Cl)cc3)CC2)c1 (stereo unspecified)	KB-V1 cytotox inconclusive
O=C(NCC(=O)N1CCN(Cc2ccccc2)CC1)c1ccc(Br)o1	none
COc1ccc(Nc2nnc(SCC(=O)NC(=O)Nc3ccc4c(c3)OCCO4)s2)cc1	MCF10A rereplic 13µM, SW480 rerep 10.3µM
COc1cccc(N2CCN(C(=O)c3cn(Cc4ccccc4)nc3-c3cccnc3)CC2)c1	HT1080-NT tox 5.8µM, KB-V1 cytotox inconclusive, MCF10A rereplic 5.2µM, HT1080 IDH1KD tx 3.3µM, KB-3-1 cytotox 1.8µM, SW480 rerep 4.1µM
O=C(NC(c1ccc(Cl)cc1)c1c(O)ccc2ccccc12)c1ccccc1 (stereo unspecified)	HT1080-NT tox inconclusive, KB-V1 cytotox 21µM, MCF10A rereplic inconclusive, HT1080 IDH1KD tx inconclusive, KB-3-1 cytotox inconclusive, SW480 rerep inconclusive
COc1ccc(CC(=O)Nc2cccc(-c3nnc(-c4cccc(C)c4)o3)c2)cc1OC	KB-V1 cytotox inconclusive, MCF10A rereplic inconclusive
N#Cc1nccnc1S(=O)(=O)c1cccs1	HT1080-NT tox 21µM, MCF10A rereplic inconclusive, HT1080 IDH1KD tx inconclusive
COc1cc(C)nc(OCCNC(=O)COc2ccc(Cl)cc2C)n1	none
CC(C)Cn1nc(C(=O)Nc2cccc(S(=O)(=O)N3CCCC3)c2)c2ccccc2c1=O	KB-V1 cytotox 4.6µM
COc1ccc(C(=O)Nc2cccc(OCc3cc(=O)n4c5c(sc4n3)CCCC5)c2)cc1	none (no result: HT1080-NT tox, MCF10A rereplic, HT1080 IDH1KD tx, SW480 rerep)
COc1cc(Br)c(CC2c3cc(OC)c(OC)cc3CCN2C)cc1OC (stereo unspecified)	KB-V1 cytotox 21µM
CCCCC(c1nc2ccccc2[nH]1)n1c(-c2ccccc2)nc2ccccc21 (stereo unspecified)	none (no result: MCF10A rereplic, SW480 rerep)
CCc1nnc(NC(=O)c2ccc(N(C)S(=O)(=O)c3ccccc3)cc2)s1	KB-V1 cytotox 6.5µM
CCn1c(CNC(=O)c2ccccc2OC)nnc1SCC(=O)c1ccc(F)cc1	none
O=C(Cn1c(COc2ccc(Cl)cc2)nc2ccccc21)NCC(F)(F)F	none
Cc1c(Cl)c([N+](=O)[O-])nn1CCCC(=O)Nc1cccc(Cl)c1Cl	KB-V1 cytotox 16µM
CCOc1ccc2c(c1)OC(c1ccc(C)cc1)(C(F)(F)F)NC2=O (stereo unspecified)	HT1080-NT tox inconclusive, KB-V1 cytotox 1.3µM, MCF10A rereplic 1.5µM, HT1080 IDH1KD tx 2.3µM, SW480 rerep inconclusive
CCc1ccc(NC(=O)CSc2nc3ccccc3c(=O)n2CCCC(=O)N2CCCC2)cc1	KB-V1 cytotox 2.9µM, MCF10A rereplic inconclusive, KB-3-1 cytotox inconclusive, SW480 rerep inconclusive
COC(=O)[C@@]1(Cc2ccc(F)cc2)[C@H]2c3cc(C(=O)N4CCCC4)n(Cc4ccc(C)o4)c3C[C@H]2CN1C(=O)c1ccccc1	HT1080-NT tox inconclusive, HT1080 IDH1KD tx 21µM, KB-3-1 cytotox inconclusive (no result: MCF10A rereplic, SW480 rerep)
O=P(NCc1ccccc1)(OCc1ccccc1)OCc1ccccc1	KB-V1 cytotox 9.2µM
N/C(=N\OC(=O)COc1ccc(Cl)cc1)c1cccnc1	KB-V1 cytotox inconclusive
Cc1ccccc1OCC(=O)NNC(=O)Nc1ccc(Cl)cc1	HT1080-NT tox 6.5µM, KB-V1 cytotox 5.2µM, MCF10A rereplic 3.7µM, HT1080 IDH1KD tx 4.6µM, KB-3-1 cytotox 4.1µM, SW480 rerep inconclusive
CCc1ccc(C(=O)Cn2ccsc2=N)cc1	KB-V1 cytotox 18µM, KB-3-1 cytotox inconclusive
CCCS(=O)(=O)N1CC(=O)N(c2ccc(C)cc2C)C(C)(C(=O)NC2CCCCCC2)C1 (stereo unspecified)	none (no result: HT1080-NT tox, MCF10A rereplic, HT1080 IDH1KD tx, SW480 rerep)
O=C1OCCN1C(=O)[C@H]1[C@H](c2ccc(Cl)cc2)C(c2ccccc2)=NN1c1ccc(Br)cc1	MCF10A rereplic inconclusive, SW480 rerep 23µM
COc1cccc(S(=O)(=O)Nc2ccc(C(=O)Nc3ccncc3)cc2)c1	KB-V1 cytotox 21µM, MCF10A rereplic inconclusive, KB-3-1 cytotox inconclusive
CCOC(=O)c1sc2nc3c(cc2c1N)COC(C)(CC)C3 (stereo unspecified)	MCF10A rereplic 18µM, SW480 rerep inconclusive
CCOC(=O)COc1ccc2nsnc2c1Cl	none
O=C1c2ccccc2C(=O)c2c1oc(C(F)(F)F)c2C(=O)c1ccccc1	HT1080-NT tox inconclusive, KB-V1 cytotox 7.3µM, MCF10A rereplic 4.6µM, HT1080 IDH1KD tx 23µM, KB-3-1 cytotox 4.6µM, SW480 rerep 4.1µM
Cc1ccc(OCC(=O)N(Cc2ccccc2)c2c(N)n(Cc3ccccc3)c(=O)[nH]c2=O)c(C)c1	MCF10A rereplic inconclusive
CCN1C(=O)C(=O)c2cc(C)ccc21	MCF10A rereplic inconclusive, KB-3-1 cytotox inconclusive, SW480 rerep inconclusive
O=C(NCCCNC(=O)c1cnccn1)c1cccc(F)c1	none
CC1(C(=O)NCc2ccccc2Br)CCN1Cc1ccccc1OC(F)F (stereo unspecified)	HT1080-NT tox inconclusive, KB-V1 cytotox 23µM, HT1080 IDH1KD tx inconclusive (no result: MCF10A rereplic, SW480 rerep)
CCOC(=O)C1=C(Nc2ccccc2)CC(C)(O)C(C(=O)OCC)C1c1ccc(Br)cc1 (stereo unspecified)	KB-V1 cytotox 23µM, KB-3-1 cytotox inconclusive, SW480 rerep inconclusive
COc1ccc(-c2noc(CCC(=O)N3CCN(c4ccc(Cl)cc4)CC3)n2)cc1	KB-V1 cytotox inconclusive
O=C(Nc1ccc(F)cc1)c1cccn1-c1nnc(N2CCCCC2)s1	none (no result: HT1080-NT tox, MCF10A rereplic, HT1080 IDH1KD tx, SW480 rerep)
CN(C)/C=N/C(=S)Nc1ccc(Cl)cc1	none
